In PubChem BioAssay (NCI):
The panel holds about 83,000 compounds, 20% with a hit somewhere; the sample as a whole holds those more often.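 How to read the values: 0–100, growth inhibition (40 = 60% inhibited); 0, no net growth; -100 to 0, cell death (-40 = 40% of starting cells died; -100 = all dead).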 Activity calls are given as the source filed them. How the source made its calls: active means growth percent below 10; inactive means the rest.

How the values were obtained:
Assay in all cases: NCI-60 one-dose screen, 48 h (100 = growth as untreated, 0 = no growth, -100 = all killed)
Details in all cases: 10 µM unless noted
SK-MEL-2 melanoma = tested on: SK-MEL-2 melanoma
EKVX NSCLC = tested on: EKVX NSCLC
SN12C renal = tested on: SN12C renal
UO-31 renal = tested on: UO-31 renal
TK-10 renal = tested on: TK-10 renal
ACHN renal = tested on: ACHN renal
CAKI-1 renal = tested on: CAKI-1 renal
A498 renal = tested on: A498 renal
CCRF-CEM leukemia = tested on: CCRF-CEM leukemia
MOLT-4 leukemia = tested on: MOLT-4 leukemia

Measured: growth

COc1ccc(C2=C(Br)C(=O)c3nc(C)ccc3C2=O)cc1
inactive: SK-MEL-2 melanoma 102% | EKVX NSCLC 94.4% | SN12C renal 92.8% | UO-31 renal 69.9% | TK-10 renal 71.7% | ACHN renal 17% | CAKI-1 renal 81.2% | A498 renal 88.7% | CCRF-CEM leukemia 30.1% | MOLT-4 leukemia 41.4%

Cc1ccc(/C=C2\COc3ccc(O)cc3C2=O)cc1
inactive: SK-MEL-2 melanoma 117% | EKVX NSCLC 97.8% | SN12C renal 79.9% | UO-31 renal 58.9% | TK-10 renal 102% | ACHN renal 94% | CAKI-1 renal 80.8% | A498 renal 109% | MOLT-4 leukemia 40.6%
active: CCRF-CEM leukemia 2.21%

O=S(=O)(NCCCNc1nccc(-c2c(-c3ccc(F)c(O)c3)nc3sccn23)n1)c1ccccc1
inactive: SK-MEL-2 melanoma 24.9% | EKVX NSCLC 106% | SN12C renal 59% | UO-31 renal 31.1% | TK-10 renal 120% | ACHN renal 52.3% | CAKI-1 renal 55.9% | A498 renal 104% | CCRF-CEM leukemia 38.2% | MOLT-4 leukemia 50.9%

COC1=CC(c2ccc[nH]2)=N/C1=C\c1[nH]c(C)c(CC(=O)NCc2ccccc2)c1C
active: UO-31 renal -17.4% | ACHN renal 8.33% | CAKI-1 renal 1.97% | A498 renal -5.8% | MOLT-4 leukemia 3.45%
inactive: SK-MEL-2 melanoma 16.7% | EKVX NSCLC 21.1% | SN12C renal 29.1% | TK-10 renal 24.9% | CCRF-CEM leukemia 22.4%

COc1ccc(Nc2nnc(-c3ccc(OC)c(OC)c3)o2)cc1
inactive: SK-MEL-2 melanoma 90.5% | EKVX NSCLC 89.8% | SN12C renal 97.8% | UO-31 renal 55.3% | TK-10 renal 114% | ACHN renal 82.8% | CAKI-1 renal 89% | A498 renal 94.8% | CCRF-CEM leukemia 86.8% | MOLT-4 leukemia 91.3%

C#CCOc1cccc(Nc2ncnc3cc(NC(=O)C=C)ccc23)c1
inactive: SK-MEL-2 melanoma 25.3% | EKVX NSCLC 32.5% | SN12C renal 13.2% | UO-31 renal 16.8% | ACHN renal 17.2% | CAKI-1 renal 16% | A498 renal 26.8%
active: TK-10 renal -12.6% | CCRF-CEM leukemia 2.9% | MOLT-4 leukemia 7.88%

O=C(/C=C/c1cccc(Cl)c1)c1ccc(Nc2nc(Nc3ccc(F)cc3)nc(Nc3ccc(Cl)cc3)n2)cc1
inactive: SK-MEL-2 melanoma 72.2% | EKVX NSCLC 139% | SN12C renal 136% | UO-31 renal 94.6% | TK-10 renal 127% | ACHN renal 116% | CAKI-1 renal 112% | A498 renal 124% | CCRF-CEM leukemia 103% | MOLT-4 leukemia 94%

O=C1/C(=C/c2ccc([N+](=O)[O-])cc2)COc2ccc(O)cc21
active: CCRF-CEM leukemia 3.96%
inactive: SK-MEL-2 melanoma 109% | EKVX NSCLC 92.3% | SN12C renal 76.8% | UO-31 renal 53.7% | TK-10 renal 92.7% | ACHN renal 82.7% | CAKI-1 renal 63.6% | A498 renal 99.5% | MOLT-4 leukemia 39.3%

COc1cc2cc(NCc3cccc(Cl)c3)nc(C)c2cc1OC
inactive: SK-MEL-2 melanoma 38.6% | EKVX NSCLC 60% | SN12C renal 44.6% | UO-31 renal 36% | TK-10 renal 45.9% | ACHN renal 43.5% | CAKI-1 renal 52% | CCRF-CEM leukemia 27.5% | MOLT-4 leukemia 30.4%
active: A498 renal 7.63%

O=C(N(c1ccccc1)c1ccccc1)n1cc(I)c2nc(Cl)nc(Cl)c21
active: CCRF-CEM leukemia 4.32% | MOLT-4 leukemia 2.48%
inactive: SK-MEL-2 melanoma 70.5% | EKVX NSCLC 71.1% | SN12C renal 34.8% | UO-31 renal 54.4% | TK-10 renal 86.8% | ACHN renal 57.9% | CAKI-1 renal 39.6% | A498 renal 67.9%

CC(=O)c1c(C)nc2ccccc2c1/C=C/c1ccc(F)cc1
inactive: SK-MEL-2 melanoma 93.3% | EKVX NSCLC 75.5% | SN12C renal 93.3% | UO-31 renal 67.6% | TK-10 renal 91.8% | ACHN renal 85.4% | CAKI-1 renal 75.7% | A498 renal 84.6% | CCRF-CEM leukemia 82% | MOLT-4 leukemia 84.1%

Clc1cc(Cl)c(Cl)c(-c2nnc(SCc3ccncc3Br)o2)c1
inactive: SK-MEL-2 melanoma 91.8% | EKVX NSCLC 84.5% | SN12C renal 92.3% | UO-31 renal 67.4% | TK-10 renal 117% | ACHN renal 94.4% | CAKI-1 renal 65.8% | A498 renal 94.8% | CCRF-CEM leukemia 77.1% | MOLT-4 leukemia 75.1%

COC(=O)c1cc(N=C2NC(=O)/C(=C/C=C/c3ccccc3)S2)ccc1O
inactive: SK-MEL-2 melanoma 74.1% | EKVX NSCLC 53.7% | SN12C renal 38.6% | UO-31 renal 53.8% | TK-10 renal 53.2% | ACHN renal 46.5% | CAKI-1 renal 29% | A498 renal 17.6% | CCRF-CEM leukemia 20.7% | MOLT-4 leukemia 31.7%

CN(C)S(=O)(=O)c1cccc(C(=O)Nc2nc(-c3ccc(F)c(F)c3)cs2)c1
inactive: SK-MEL-2 melanoma 32.2% | EKVX NSCLC 48.7% | SN12C renal 62.9% | UO-31 renal 38.7% | TK-10 renal 81.2% | ACHN renal 63.4% | CAKI-1 renal 97.1% | A498 renal 46.3% | CCRF-CEM leukemia 39.6% | MOLT-4 leukemia 28.2%

CS(=O)(=O)Nc1cc(-c2ccc3ncnc(Nc4ccc5c(cnn5Cc5cccc(F)c5)c4)c3c2)cnc1Cl
active: SK-MEL-2 melanoma -42% | EKVX NSCLC 4.57% | SN12C renal 3.84% | TK-10 renal -15.9% | CAKI-1 renal -27.9% | A498 renal -48.7% | MOLT-4 leukemia -10%
inactive: UO-31 renal 15.7% | ACHN renal 18.4% | CCRF-CEM leukemia 12.7%

COc1ccc2c(c1)N(CCO)C1=C(C(=O)OC1)C2c1cccc(F)c1 (stereo not given)
inactive: SK-MEL-2 melanoma 31.3% | EKVX NSCLC 38.9% | SN12C renal 45.2% | UO-31 renal 46.3% | TK-10 renal 61.2% | ACHN renal 27.6% | CAKI-1 renal 31.3% | MOLT-4 leukemia 16.3%
active: A498 renal -4.39% | CCRF-CEM leukemia 9.38%

Nc1nc(N)c(-c2ccc(Cl)c(Cl)c2)c(CBr)n1
inactive: SK-MEL-2 melanoma 87.6% | EKVX NSCLC 85.3% | SN12C renal 79.2% | UO-31 renal 88.7% | TK-10 renal 83.6% | ACHN renal 68.4% | CAKI-1 renal 82.3% | A498 renal 89.9% | CCRF-CEM leukemia 55.8% | MOLT-4 leukemia 61.3%

O=[N+]([O-])c1ccc(O)cc1Br
inactive: SK-MEL-2 melanoma 97.8% | EKVX NSCLC 98% | SN12C renal 98% | UO-31 renal 83.8% | TK-10 renal 99.9% | ACHN renal 99.2% | CAKI-1 renal 94.5% | A498 renal 81.6% | CCRF-CEM leukemia 95.2% | MOLT-4 leukemia 104%

COc1ccc2c(c1OC)CO[C@@H]2[C@H]1c2c(cc3c(c2OC)OCO3)CCN1S(=O)(=O)c1cn(C)cn1
inactive: SK-MEL-2 melanoma 36.3% | EKVX NSCLC 45.6% | SN12C renal 41.1% | UO-31 renal 46.2% | TK-10 renal 54.1% | ACHN renal 36.6% | CAKI-1 renal 31.7% | CCRF-CEM leukemia 21.4% | MOLT-4 leukemia 27.4%
active: A498 renal -21.3%

CC/C=C\C[C@H](O)C/C=C1/C(=O)C=C[C@@H]1C/C=C\CCCC(=O)N(C)C
inactive: SK-MEL-2 melanoma 29% | EKVX NSCLC 22.9% | A498 renal 50.2%
active: SN12C renal -9.16% | UO-31 renal -81.3% | TK-10 renal -6.21% | ACHN renal -85% | CAKI-1 renal -9.48% | CCRF-CEM leukemia 0.876% | MOLT-4 leukemia 6.69%

CN(C)CCNC(=O)c1cc2c3cc(Cl)ccc3[nH]c2c2ncccc12
active: UO-31 renal 6.68% | CCRF-CEM leukemia -13.2% | MOLT-4 leukemia -12.4%
inactive: SK-MEL-2 melanoma 47.9% | EKVX NSCLC 22.1% | SN12C renal 10.2% | TK-10 renal 42.8% | ACHN renal 10.2% | CAKI-1 renal 23.8% | A498 renal 26.7%

O=C(O)c1ccc(-n2cc(/C=N/Nc3ccccc3)c(-c3ccc(F)cc3F)n2)cc1
inactive: SK-MEL-2 melanoma 15.4% | EKVX NSCLC 55.2% | SN12C renal 73.1% | UO-31 renal 13% | TK-10 renal 57.4% | ACHN renal 47.1% | CAKI-1 renal 28.5% | A498 renal 81.7% | CCRF-CEM leukemia 26.6% | MOLT-4 leukemia 38.7%

O=C1Nc2ccccc2/C1=C/c1cccn1CCCCn1c2ccccc2c(=O)c2ccccc21
inactive: SK-MEL-2 melanoma 84% | EKVX NSCLC 86.1% | SN12C renal 97.9% | UO-31 renal 49.7% | TK-10 renal 104% | ACHN renal 76.3% | CAKI-1 renal 69.5% | A498 renal 109% | CCRF-CEM leukemia 52.8% | MOLT-4 leukemia 47.7%

CCOC(=O)c1csc(NC(=O)COc2ccc(/C=C3\Oc4ccccc4C3=O)cc2)n1
active: UO-31 renal -14%
inactive: SK-MEL-2 melanoma 94.8% | EKVX NSCLC 74% | SN12C renal 91% | TK-10 renal 119% | ACHN renal 108% | CAKI-1 renal 91.2% | A498 renal 119% | CCRF-CEM leukemia 23.5% | MOLT-4 leukemia 42.2%

O=C(c1nn(-c2ccccc2)c2c1CC(NCc1ccc(F)cc1)CC2)N1CCCCC1 (stereo not given)
inactive: SK-MEL-2 melanoma 103% | EKVX NSCLC 97.6% | SN12C renal 105% | UO-31 renal 74.2% | TK-10 renal 92.5% | ACHN renal 104% | CAKI-1 renal 85% | A498 renal 120% | CCRF-CEM leukemia 108% | MOLT-4 leukemia 73.5%

O=C(/C=C/c1ccco1)Nc1ncc(Cc2cccc(C(F)(F)F)c2)s1
inactive: SK-MEL-2 melanoma 23.4% | EKVX NSCLC 25% | SN12C renal 20.9% | UO-31 renal 11.8% | TK-10 renal 33.6% | ACHN renal 11.7% | CAKI-1 renal 20.5% | CCRF-CEM leukemia 14.5% | MOLT-4 leukemia 14%
active: A498 renal -6.36%

CCOC(=O)C/C(=N\Nc1cc(=O)[nH]c2ccc(Br)cc12)C(=O)OCC
active: CCRF-CEM leukemia -36.7% | MOLT-4 leukemia -15.7%
inactive: SK-MEL-2 melanoma 103% | EKVX NSCLC 109% | SN12C renal 100% | UO-31 renal 71.4% | TK-10 renal 126% | ACHN renal 95.7% | CAKI-1 renal 83.1% | A498 renal 122%
